# The list is not random: actives were taken first. Their share in the collection is about 4%.
# KKLEB tox = counter-screen for CF NF-kB inhibitors: cytotoxicity; KKLEB CF airway cells viability, ATPlite luminescence, overnight; active compounds read low; cells stimulated with P. aeruginosa culture filtrate; activity change (cytotoxicity), % at 5 µM; 0.36% of 360,000 active; AID 602141;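 active = corrected activity change at or below -50% at 5 µM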
# HIF-2a inh = blocks HIF-2a reporter activity | 786-0 RCC cells HIF-2a reporter, luciferase luminescence, overnight | inhibition, % at 18.8 µM | 0.72% of 360,000 active;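 active = inhibition of the luminescence signal of 40% or more relative to plate controls, in a single-dose primary screen at 18.75 µM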
# Peg3 prom inh = reduces Peg3 promoter-driven luciferase expression in HeLa; HeLa PEG-Prom luciferase reporter, luminescence, overnight; inhibition, % at 20 µM; 1.7% of 360,000 active;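 active = inhibition of at least 50% at 20 µM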
# CF NFkB block = cystic fibrosis NF-kB activation inhibition. AID 588850. KKLEB NF-kB-GFP reporter, PAF-induced, GFP fluorescence overnight. inhibition, % at 5 µM. 0.86% of 360,000 active;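 active = at least 50% inhibition at 5 µM, scaled per plate between neutral and stimulator controls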;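 also: PAF is a Pseudomonas aeruginosa culture filtrate used as stimulus; plate controls were PAF-stimulated DMSO wells for no effect and unstimulated DMSO wells for full effect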
# TROY NFkB inh = TROY signaling inhibition; Q293 LMP1-TROYcd NF-kB luciferase reporter, 4 h; AID 1347056; inhibition, % at 10 µM; 0.98% of 360,000 active;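 active = compounds whose plate-normalised and pattern-corrected inhibition of the luciferase reporter signal at the single screening dose is 50% or more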
# TWEAK Fn14 block = inhibitors of TWEAK-Fn14 interaction signaling. TWEAK-stimulated Fn14 reporter cells, luciferase luminescence, 8 h. inhibition, % at 10 µM. 2% of 360,000 active. AID 1159606; in the data active = inhibition above about 50%
# * hit, by the source's call; x = not tested or not shown.
SMILES,KKLEB tox,HIF-2a inh,Peg3 prom inh,CF NFkB block,TROY NFkB inh,TWEAK Fn14 block
CCOC(=O)C1(Cc2cccc(OC)c2)CCCN(C(=O)c2cc(CC(C)C)[nH]n2)C1 (stereo not drawn),5.6,-203.9,-239.1,-13.4,-56.6,-12.9
CCOC(=O)[C@@H]1[C@H]2COc3cc(OC)ccc3[C@H]2N2C(=O)N(c3ccc(OC)cc3)C(=O)[C@]12C,8.8,3.0,4.6,-11.1,11.6,-9.2
CC(C)C(=O)NC(c1ccccc1)c1cc([N+](=O)[O-])c2cccnc2c1O (stereo not drawn),-13.0,16.5,44.6,11.2,-8.7,24.0
CCC(=O)N1CCc2cc(S(=O)(=O)CCC(=O)NCc3ccco3)ccc21,-3.0,18.8,-33.7,16.3,9.9,100.6*
N#C/C(=N\Nc1ccc(S(=O)(=O)N2CCCCC2)cc1)C(N)=S,20.3,6.7,18.7,8.0,38.0,50.2*
CCOc1ccc(C(=O)Nc2cc(-c3nc4ccccc4[nH]3)ccc2Cl)cc1[N+](=O)[O-],-53.4*,27.3,62.1*,39.4,12.6,36.1
O=C(OCC(=O)N1CCN(C(=O)c2ccco2)CC1)c1cc(-c2ccccc2)nc2ccccc12,3.9,-17.7,-13.3,-23.7,x,10.3
O=C(CCCC(=O)N(c1ccc2c(c1)OCCO2)C(C(=O)NC1CCCCC1)c1ccc(Cl)cc1)Nc1ccccn1 (stereo not drawn),-0.4,-14.9,-11.9,0.4,3.1,62.5*
Cn1c(/C(C#N)=C/c2ccc(-c3ccc(S(N)(=O)=O)cc3)o2)nc2ccccc21,-6.2,-9.7,71.8*,-147.6,19.5,47.9
COc1ccc([C@H]2CC(=O)C=C(c3ccc4[nH]ccc4c3)C2)cc1OC,-4.0,-85.4,-70.5,11.4,53.0*,-22.6
CCCCCCCCSC1=CC(=O)C(OC)=C(OC)C1=O,-35.5,9.1,93.1*,63.4*,-2.7,29.1
Cc1cc(-c2nc(-c3ccncc3)no2)ccc1[N+](=O)[O-],6.4,-180.2,-224.9,-49.8,-39.5,8.5
O=C(CNC(=O)OCc1ccccc1)Nc1ccc(F)cc1,7.2,1.7,2.8,11.4,-8.6,2.1
Nc1c(N(CCC2=CCCCC2)C(=O)COc2ccc(F)cc2Cl)c(=O)[nH]c(=O)n1Cc1ccccc1,-36.4,-2.8,106.0*,38.0,10.2,42.4
Cc1ccc2nc(SCC3CCCCO3)[nH]c2c1 (stereo not drawn),1.4,-63.1,-11.7,13.8,32.8,71.0*
Cc1cc(O)c2c(-c3ccccc3)cc(=O)oc2c1,-16.0,-14.9,8.1,8.8,-19.4,16.5
CCc1ccc(NC(=O)c2sc3nc4n(c(=O)c3c2C)CCC4)cc1,3.3,-217.5,-244.4,-7.6,-57.5,-29.0
Nc1ncnc2c1C(c1ccccc1)c1c(ccc3ccccc13)O2 (stereo not drawn),-3.6,-2.6,35.6,-37.6,57.5*,-75.9
COCCn1ccc2c(OCC(=O)Nc3cc(OC)ccc3OC)cccc2c1=O,3.0,9.4,52.5*,20.5,-10.4,-8.4
Cc1c(C(=O)N2CCOCC2)sc2nc(-c3ccccc3)cn12,-2.0,-168.1,-194.4,-6.6,-42.6,-3.6
CN(C)[C@H]1CCN([C@@H]2CS(=O)(=O)N[C@H]2COCc2ccccc2)C1,-3.4,7.8,-16.1,-19.9,4.2,7.9
CCNC(=O)C1(C)CCCN(CCOc2ccc(Cl)cc2)C1 (stereo not drawn),2.9,9.3,15.1,22.9,7.5,-5.2
CCCCCCCC(=O)Nc1ccc(C(=O)N/N=C/c2cccc([N+](=O)[O-])c2)cc1,-31.2,8.1,101.3*,34.1,-25.1,-58.5
Cc1ccc(S(=O)(=O)N(CC(=O)N=Nc2c(O)[nH]c3ccccc23)c2cccc(C)c2)cc1,-2.2,-14.7,17.1,4.9,33.3,52.0*
COCCCN(Cc1ccco1)C(=O)Cn1ncc2c([nH]c3ccccc32)c1=O,7.7,3.9,29.0,9.0,21.7,9.3
